Assay results reported in ChEMBL document CHEMBL1157539, “Thousands of chemical starting points for antimalarial lead identification” (Nature, 2010).

Test system: Plasmodium falciparum
Test: GSK_TCMDC: Inhibition of Plasmodium falciparum 3D7 in whole red blood cells, using parasite LDH activity as an index of growth. Test compounds present at 2uM
Assay type: functional

| SMILES | Inhibition [%] |
| --- | --- |
| Cc1cccc2nc(-c3cccc(-c4ccc(NC(=O)Cc5ccon5)cc4)c3)[nH]c12 | 87 |
| Cc1cc(-c2ccc(CNC3CCN(C)CC3)cc2)ccc1S(=O)(=O)NCc1ccccc1.O=C(O)C(F)(F)F | 100 |
| CCc1ccc(NC(=O)c2cccc(CN3CCCN(Cc4cccc(O)c4)CC3)c2)cc1.O=C(O)C(F)(F)F | 99 |
| Cc1cc(N2CCCC2)nc(Nc2ccc(NC(=O)c3cccc(F)c3)cc2)n1 | 97 |
| O=C(NC1CCN(Cc2ccccc2)CC1)c1cc(-c2ccncc2)c(-c2ccc(Cl)c(O)c2)o1.O=C(O)C(F)(F)F | 100 |
| CCCC(C)NC(=O)/C=C/c1ccccc1-c1cccc(OC)c1 (stereo not given) | 87 |
| COc1ccc2nccc([C@@H](O)CN3CCC(NS(=O)(=O)c4cc5c(cc4Cl)SCC(=O)N5)CC3)c2c1.O=C(O)C(=O)O | 88 |
| Cc1ccc(CN2CCCN(Cc3cccc(NC(=O)c4cc5ccccc5s4)c3)CC2)cc1.O=C(O)C(F)(F)F | 87 |
| Cc1cc(N[C@@H](CC(C)C)C(=O)NCc2cccc(F)c2)nc(NCC2CCCCC2)n1.O=C(O)C(F)(F)F | 99 |
| Cc1ccc(Nc2nc(N/N=C/c3cccc(O)c3)nc(Nc3ccc([N+](=O)[O-])cc3)n2)cc1C | 100 |
| COc1cc2nc(NCCC(C)C)n3nc(-c4ccccc4)nc3c2cc1OC | 94 |
| O=C(Nc1cccc(CCNCc2ccccc2)c1)Nc1cccc2ccccc12.O=C(O)C(F)(F)F | 100 |
| CCOc1ccc2c(=NN=Cc3cccc(OC)c3)cc(C)[nH]c2c1 | 97 |
| COc1ccc2nccc([C@@H](O)CN3CCC(NCCOc4ccc(F)cc4[N+](=O)[O-])CC3)c2c1.O=C(O)C(=O)O | 99 |
| COc1cc(Cc2cnc(N)nc2N)cc(OCCCN2C(=O)c3ccccc3C2=O)c1OC | 96 |
| O=C(Nc1nc2cc(S(=O)(=O)NCCc3ccc(F)cc3)ccc2n1CCCn1ccnc1)c1ccc(Cl)cc1.O=C(O)C(F)(F)F | 100 |
| CC(=O)O.CC(C)c1ccc(C2CCN(CCCCNC(=O)c3ccc(NC(=O)c4ccc(C(F)(F)F)cc4)cc3)CC2)c(O)c1 | 99 |
| O=C(NC1CCN(CCC[C@]2(c3ccc(Cl)c(Cl)c3)CCCN(C(=O)c3ccccc3)C2)CC1)c1ccc(Cl)cc1 | 95 |

| SMILES | Inhibition [%] |
| --- | --- |
| CCc1cc2c(N)nc(N)nc2nc1-c1ccccc1 | 91 |
| Cc1cc(N)nc2ccc(-c3ccc(CCN)cc3)cc12 | 100 |
| COc1cccc(CNc2ncc(-c3ccsc3)c(-c3nccs3)n2)c1 | 89 |
| O=C(Nc1ccc(N2CCC(Nc3ccccn3)CC2)cc1)c1cnc(Cl)c(Cl)c1.O=C(O)C(F)(F)F | 83 |
| CS(=O)(=O)c1ccc2[nH]c(-c3cc(-c4cccc(F)c4)cnc3N)nc2c1.O=C(O)C(F)(F)F | 100 |
| c1ccc(-c2nc(NCCCn3ccnc3)cc(-c3ccncc3)n2)cc1 | 100 |
| O=C(Nc1cccc(CN2CCCN(Cc3ncc[nH]3)CC2)c1)c1ccc(Cl)c(Cl)c1.O=C(O)C(F)(F)F | 100 |
| CC(C)Nc1nc(NCCc2c[nH]cn2)nc(NCc2ccc(Cl)c(Cl)c2)n1 | 88 |
| Cl.N#Cc1ccc2c(c1)CN(CCC1CCC(NC(=O)c3cc4ccccc4cc3N)CC1)CC2 (stereo not given) | 80 |
| O=C(Nc1cccc(-c2csc(-c3nc4ccccc4[nH]3)c2)c1)c1cccnc1 | 98 |
| COc1cccc(-c2cccc(CNC3CCN(CC4Cn5c(=O)ccc6ccc(F)c4c65)CC3)c2)c1.O=C(O)C(F)(F)F (stereo not given) | 99 |
| COc1c(C2CCN(CCCCNC(=O)c3ccc(-c4ccc(Cl)cc4)c(OCC(N)=O)c3)CC2)ccc2c1CCCC2 | 97 |
| Cc1[nH]c(C)c(-c2ccc(OCCCc3ccccn3)cc2)c(=O)c1Br.Cl | 98 |
| O=C(O)C(F)(F)F.OCCN1CCN(Cc2ccc(-c3ccc(-c4nc5cc(F)ccc5[nH]4)cc3)cc2)CC1 | 100 |
| CC(C)(C)CCN1CCC(CNC(=O)c2cc(-c3cccc(C(F)(F)F)c3)cs2)C1.O=C(O)C(F)(F)F (stereo not given) | 93 |
| O=C(Cc1cccs1)NC(CCCN1CCC(Oc2cccc(Cl)c2)CC1)c1ccc(Cl)c(Cl)c1 (stereo not given) | 86 |
| O=C(NC1CCN(c2ccnc3cc(Cl)ccc23)C1)c1ccccc1F.O=C(O)C(F)(F)F (stereo not given) | 100 |
